GBA activity up: glucocerebrosidase activity enhancement; P04062; L444P Gaucher fibroblasts, 4-MU-glucoside fluorescence, 3 days; activation, % at 10 µM; 0.44% of 30,000 active; AID 784; in the data active = activation above about 65%
Each line names hits and unclear results; the compound was inactive in the other large screens. This excerpt belongs to a sample that is enriched for hits.

Cc1ccc(C(C(=O)NC2CCCCC2)N2CCCC2)cc1 (configuration not stated)	GBA activity up 126.8
CC(=O)n1c2ccccc2c2c1c1ccccc1n2C	none
C/C(=N\O)c1ccc2c3ccccc3n(C)c2c1	GBA activity up 77.2
C=CCn1c(-c2ccco2)n[nH]c1=S	none
Cc1nc2ccccc2nc1OCC(=O)Nc1cc(C(F)(F)F)ccc1N1CCOCC1	none
CCOc1cc(-c2nc(-c3ccc(C)nc3OC)no2)cc(OCC)c1OCC	none
COc1cccc(-n2c(SCC(=O)OC(C)C)nnc2-c2cccnc2)c1	none
COc1ccc(OCC(=O)Nc2ccc(S(=O)(=O)N3CCCCCC3)cc2)cc1	none
CC(=O)N1CCc2cc(Br)cc(S(=O)(=O)NCCCN3CCCC(C)C3)c21 (configuration not stated)	none
O=C(CSc1nnc(-c2ccc(Cl)cc2)o1)N1CCN(c2ccccc2)CC1	none
C=CCn1c(-c2cc(OC)c(OC)c(OC)c2)n[nH]c1=S	none
CN(C)C(C(=O)NC1CCCCC1)c1ccc(Cl)cc1 (configuration not stated)	none
CC(=O)c1cccc(NC(=O)N2CCCC2C(=O)NCc2ccc(C)cc2)c1 (configuration not stated)	none
CCCc1[nH]nc2c1C(c1ccc(OC(=O)N3CCOCC3)cc1)C(C#N)=C(N)O2 (configuration not stated)	none
CCCN(CCC)S(=O)(=O)c1ccc(C(=O)Nc2nnc(CSC)o2)cc1	none
CCn1c(CC(=O)Nc2ccc(C)cc2)nnc1SCC(=O)N1CCN(c2ccccc2)CC1	none
CCOC(=O)N1CCN(C(=O)Cc2ccc(-n3c(=O)[nH]c4ccccc4c3=O)cc2)CC1	none
CCCCN(CC)S(=O)(=O)c1ccc(C(=O)Nc2nnc(CSC)o2)cc1	GBA activity up 80.9
Cc1noc(C)c1CSc1nnc2scc(-c3ccccc3)n12	none
CC(C)OC(=O)CSc1nnc(-c2cccnc2)n1N	GBA activity up 67.3
COc1ccc(CCNC(=O)CN2C(=O)c3ccccc3S2(=O)=O)cc1	none
C=CCn1c(-c2c[nH]c3ccccc23)n[nH]c1=S	GBA activity up 66.9
CCOC(=O)Cn1cc(C(=O)c2cccs2)c2ccccc21	none
Cc1ccc(CNC(=O)C2CCC(=O)N2C2CCCCC2)cc1 (configuration not stated)	none
Cn1cc(/C(Cc2ccccc2)=N\O)c2ccccc21	none
COc1ccc(N2C(=O)CSC2c2cccc(F)c2)c(OC)c1 (configuration not stated)	none
CCn1c(SCC(=O)N2CCN(c3ccccc3)CC2)nnc1-c1cc2cc(Cl)ccc2o1	GBA activity up 90.2
CC(=O)Nc1ccc(S(=O)(=O)Nc2cc(C)c(-n3nc4ccccc4n3)cc2O)cc1	none
COC(=O)c1cn(C(=O)c2cccs2)c2ccccc12	GBA activity up 89.3
CCOC(=O)C1=C(O)C(Nc2nccs2)(C(F)(F)F)N=C1C (configuration not stated)	none
CC(OC(=O)c1nsc(Cl)c1Cl)C(=O)NCc1cccs1 (configuration not stated)	GBA activity up 79.3
OC(COC1CCCCC1)CN1CCN(c2ccccc2)CC1 (configuration not stated)	none
O=C(CN1C(=O)c2ccccc2S1(=O)=O)NCc1ccccn1	none
CC(=O)Nc1ccc(S(=O)(=O)Nc2ccc(S(=O)(=O)N3CCCCCC3)cc2)cc1	none
O=c1c2ccccc2nnn1Cc1nnc(-c2ccccc2Br)o1	none
O=C(Nc1cc(C(F)(F)F)ccc1N1CCOCC1)c1cncc(Br)c1	none
COCCNC(=O)C(C)OC(=O)c1nsc(Cl)c1Cl (configuration not stated)	none
Cc1nnc(NC(=O)Cc2ccc(OCc3c(C)noc3C)cc2)s1	none
FC(F)(F)c1ccc(N2CCOCC2)c(Nc2nc3ccccc3n3cnnc23)c1	GBA activity up 75.2
Cc1ccc(C(=O)CSc2nnc(-c3cccnc3)n2N)cc1	none
COC(=O)c1cn(C(=O)c2ccc(Br)o2)c2ccccc12	none
O=C(O)CCS(=O)(=O)Cc1cccc(Cl)c1	none
CC(=O)N1CCc2cc(Br)cc(S(=O)(=O)NCCN3CCCCC3C)c21 (configuration not stated)	GBA activity up 78.4
C/C(NCCCn1ccnc1)=C(\C#N)C(N)=O	none
O=C(CN1C(=O)c2ccccc2S1(=O)=O)NCCSC1CCCCC1	GBA activity up 811.6
CC(OC(=O)c1cccs1)C(=O)NCc1cccs1 (configuration not stated)	none
CCOC(=O)N1CCN(c2c(-c3ccc(C)cc3)c(=O)c2=O)CC1	none
CCCCN(CCCC)S(=O)(=O)c1ccc(C(=O)Nc2nnc(CSC)o2)cc1	none
Cc1ccc(NC(=O)Cc2cn3ccsc3n2)nc1	none
CC(=O)c1cccc(NC(=O)N2CCCC2C(=O)Nc2ccccc2C)c1 (configuration not stated)	none
CCCN(Cc1cc2ccc(C)cc2[nH]c1=O)C(=O)c1ccccn1	none
CCC(C)NC(=O)C1c2cc(OC)c(OC)cc2C(=O)N(C)C1c1ccc(OC)cc1 (configuration not stated)	none
CC(=O)Nc1cccc(NC(=O)C2CCCN2C(=O)Nc2ccc(C)cc2)c1 (configuration not stated)	GBA activity up 80.4
CC(=O)N1CCc2cc(Br)cc(S(=O)(=O)NCCCN3CCC(C)CC3)c21	none
CCSC1=NC(=O)/C(=C2/C=Cc3ccccc3N2CC)S1	none
COc1ccc(C(C(=O)NC2CCCCC2)N2CCC3(CC2)OCCO3)cc1 (configuration not stated)	none

Source: PubChem BioAssay (The Scripps Research Institute Molecular Screening Center)
